# Screening results: PubChem BioAssay, National Center for Advancing Translational Sciences (NCATS)
# ATXN2 expr inh: inhibitors of ATXN2 expression | HEK-293 ATXN2-luciferase reporter, luminescence, 24 h | Potency, µM (titrated, usually from 57 µM), inactives show at the highest dose activity change, negative = inhibition, most hits filed as inhibitors | actives 0.72% (n = 360,000) | AID 1745845; also: % is scaled to controls: 0 for no effect and ±100 for the full control effect; nearly all actives have a fitted effect of over 55% in size
#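 qHTS (up to 57 uM final) was run with 24 h compound exposure of reporter cells at 37 °C. Each well was multiplexed: SteadyGlo luminescence measured ATXN2-luciferase expression after a fluorogenic Gly-Phe-AFC viability readout (25 uM final).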
# S2 tox: reduces viability in counter-screen for ATXN expression inhibitors | AID 651635 | S2 cells (HEK-293 line with an ATXN2-luciferase reporter) viability, CellTiter-Fluor protease fluorescence, 24 h | actives 0.49% (n = 400,000) | Potency, µM (titrated, usually from 56.7 µM), most hits filed as cytotoxic; also: nearly all actives have a fitted effect of over 40% in size
# HepG2 viability: kills HepG2 cells in TGF-b inhibitor counter-screen; actives 0.76% (n = 410,000); Potency, µM (titrated, usually from 46.1 µM), for inactives: at the highest dose activity change, negative = cytotoxicity, hits mostly cytotoxic; HepG2 CAGA-GFP viability, ATP luminescence, 18 h
#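 CellTiter-Glo luminescence gave cytotoxicity after 18 hours at 37 degrees C. The cells were HepG2 CAGA-GFP in 1% FBS DMEM, stimulated with 500 pg/mL TGF-beta after compound addition. %Activity was normalised to no-cell wells (complete cell-killing) and DMSO (no toxicity), and curves were fitted and classified.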
# HT1080NT lethal: kills 2HG-producing HT-1080-NT fibrosarcoma cells; Potency, µM (titrated, usually from 46.1 µM), for inactives: at the highest dose activity, negative = less viability, hits mostly cytotoxic; HT-1080-NT fibrosarcoma viability, CellTiter-Glo ATP luminescence, 48 h; actives 1.6% (n = 360,000);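 also: NT is the 2HG producing partner of a matched IDH1 knockdown line; 0% = DMSO-treated cells and -100% = media-only wells without cells; nearly all actives have a fitted effect of over 55% in size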
#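 Read-out is CellTiter-Glo luminescence after 10 minutes at room temperature, following 48 hours' compound treatment of HT-1080-NT cells (750 cells/well, RPMI, 5% FBS, 37 degrees C).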
# TGFb inhibitor: inhibitors of TGF-b signaling. Potency, µM (doses to about 46.1 µM), without a hit: top-dose activity, negative = inhibition, actives largely listed as inhibitors. HepG2 CAGA-GFP TGF-b/SMAD3 reporter, GFP fluorescence, 18 h; TGF-beta stimulated, 500 pg/mL final. actives 1.2% (n = 410,000); also: % is scaled to controls: 0 for no effect and ±100 for the full control effect; nearly all actives have a fitted effect of over 65% in size
#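 Inhibition of TGF-beta-driven CAGA-GFP reporter expression in HEPG2 cells is measured by cellular GFP fluorescence after 18 h stimulation with 500 pg/mL recombinant TGF-beta in 1% FBS medium at 37 degrees C.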
# HT1080 IDH1KD tx: kills HT-1080 cells with IDH1 knockdown; AID 686971; actives 2% (n = 360,000); Potency, µM (series often up to 46.1 µM), without a hit: at the top dose activity, negative = toxicity, actives largely listed as cytotoxic; HT-1080 IDH1 knockdown viability, ATP luminescence, 48 h;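 also: 0% = DMSO wells and -100% = cell-free medium wells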
#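 Knockdown cells (IDH1KD HT-1080) received compounds 2 h after plating at 750 cells/well and were kept 48 h at 37 °C in 5% FBS RPMI. A CellTiter-Glo luminescence read gave % activity for curve fitting.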
# The depositor's hits bear a star; i = inactive; u = inconclusive; x = no result given; ! = a repeat was not active; [ ] = remark or other dose. Rows were chosen to be rich in hits. Some 3.8% of all compounds tested hit in one or more screens of this group. Calls follow the shape of the dose curve; as a rule, active = well fitted curve in the direction sought with a large enough effect; inconclusive = small, poorly fitted or top-dose-only effect, or another doubt; inactive = no such curve, though single readings can be large; an effect the other way counts as inactive or inconclusive. Potency is read from the fitted curve at half-maximal effect.
SMILES,ATXN2 expr inh,S2 tox,HepG2 viability,HT1080NT lethal,TGFb inhibitor,HT1080 IDH1KD tx
CC(CC12CC3CC(CC(C3)C1)C2)NCc1ccccc1O (stereo not drawn),-53%,u,16µM*,-16%,18µM*,-13%
COc1cc2c(NC3CCN(C)CC3)nc(N3CCN(C)CC3)nc2cc1OCCCN(C)C,x,x,-31%,x,9%,x
COc1ccc2c(c1)C(C)=CC(C)(C)N2S(=O)(=O)c1ccc(NC(C)=O)cc1,-11%,i,-15%,u,u,u
CCOC(=O)c1cnc2ccc(C(=O)OC)cc2c1Nc1ccccc1CC,12%,i,-36%,x,-5%,x
Cc1c(C(=O)NCC2(N3CCOCC3)CCCCC2)cnn1-c1nccc(-c2ccccc2F)n1,x,i,x,x,x,x
COc1ccc(CNc2ncnc3sccc23)cc1,-34%,u,-8%,u,0%,23µM*
CCCOc1ccc(/C=N/Nc2cccc([N+](=O)[O-])c2)c(O)c1,28%,x,-27%,15µM*,u,13µM*
CC(C)NC(=O)N1CCN(S(=O)(=O)c2ccc3c(ccn3C)c2)CC1,12%,i,-6%,x,-4%,x
COc1ccc(C(=O)C2CCCN(Cc3c(F)ccc(F)c3F)C2)c(OC)c1 (stereo not drawn),-17%,i,-21%,5%,-1%,-7%
CC(=O)Nc1cccc(-c2ccnc3c2CC(C(=O)Nc2ccc(Cl)cc2)O3)c1 (stereo not drawn),u,u,-17%,u,32%,21µM*
CCOC(=O)c1c(C)[nH]c(C2=NNC(=NC3CC3)SC2)c1C,11µM*,i,-28%,-2%,-6%,-11%
Nc1[nH]n2c(=O)cc(-c3ccccc3)nc2c1N=Nc1ccccc1,u,32µM*,-30%,u,-16%,u
Cn1cc([N+](=O)[O-])c(C(=O)Nc2nc(-c3ccc(Cl)cc3)cs2)n1,3%,i,6.3µM*,2.9µM*,u,3.3µM*
CSc1ccc(CN2CCC(CO)(Cc3ccc(Cl)cc3)CC2)cc1,u,u,-156%,u,22µM*,-23%
CC(C)(C)c1ccc(S(=O)(=O)c2cnc(SCC(=O)Nc3ccc4c(c3)OCCO4)[nH]c2=O)cc1,x,x,-3%,x,u,x
CC(C)OC(=O)CN1C(=O)S/C(=C/c2ccc(N3CCCCC3)o2)C1=O,-3%,i,-60%,u,68%,11µM*
Cc1ccccc1NC(=S)N/N=C/c1ccc(O)cc1O,u,u,-4%,u,-21%,10µM*
CCOC(=O)c1cc(C)n(CC2CCC(C(=O)Nc3cccc(C(C)=O)c3)CC2)c1C (stereo not drawn),x,x,-25%,x,14µM*,x
C=CCOc1ccc(/C=C2\SC(N)=NC2=O)cc1OC,25%,i,-6%,-1%,6%,2%
O=C(COc1ccccc1)Nc1cccc(-c2nc3cc4ccccc4cc3[nH]2)c1,-20%,u,10µM*,u,u,u
O=C(O)c1ccc(-c2cc3cccnc3c(-c3ccc4nonc4c3)n2)cc1,-24%,x,x,x,x,x
Cc1ccccc1NC1=C/C(=N\S(=O)(=O)c2cccs2)c2ccccc2C1=O,7.9µM*,6.3µM*,3.2µM*,5.8µM*,u,7.3µM*
COc1cc(NC(=O)CC(c2ccc(C)cc2)N2Cc3ccccc3C2=O)cc(OC)c1 (stereo not drawn),-5%,i,-21%,x,u,x
NC(=O)c1ccc(Oc2cccc3cccnc23)c([N+](=O)[O-])c1,-9%,i,7%,-23%,3%,-4%
COc1ccc2[nH]c3c(N4CC(C)OC(C)C4)ncnc3c2c1 (stereo not drawn),-31%,i,-1%,-15%,0%,-2%
SMILES,ATXN2 expr inh,S2 tox,HepG2 viability,HT1080NT lethal,TGFb inhibitor,HT1080 IDH1KD tx
COc1ccc(NC(=O)c2ccc(-c3ccc(-c4noc(C)n4)cc3C)cc2)cc1N1CCN(C)CC1,u,x,11µM*!,8.2µM*,18µM*,23µM*
Cc1[nH]c2ccccc2c1C(=O)COC(=O)c1c(-c2c(F)cccc2Cl)noc1C,u,u,-6%,3%,13µM*,-9%
CCOC(=O)N1C(=O)[C@@](c2ccc(Cl)cc2)(C(C)C)N1C(=O)OCC,u,x,16µM*,u,u,u
COC(=O)c1ccc(COc2ccccc2/C=C(\C#N)C(=O)Nc2c(C)cccc2C)cc1,-23%,i,-73%,18µM*,u,18µM*
Cc1ccn(CCC(=O)N2CCOc3ccc(C(O)C4CCCCC4)cc3C2)n1 (stereo not drawn),x,i,x,x,x,x
CC(C)Oc1ccc(CNC(=O)c2ccc(CS(=O)Cc3ccccc3Cl)o2)cc1 (stereo not drawn),x,x,-8%,x,u,x
COC(=O)c1ccc(NC(=O)c2c(NCc3ccc(OC)c(OC)c3)sc3c2CCCC3)cc1,u,x,-26%,x,u,x
O=C(Nc1ccc(F)c(Cl)c1)C1Cc2c(-c3ccc4c(c3)OCO4)ccnc2O1 (stereo not drawn),u,u,-17%,16µM*,u,26µM*
N#CC(C#N)=c1ccc2c(c1)NC1(CCCCC1)N=2,u,x,-58%,u,u,23µM*
OC1CCN(c2cc(-c3ccccc3)nc3cc(-c4ccc(F)cc4)nn23)CC1,-2%,i,-19%,10%,-4%,2%
CCC1CCCCN1Cc1nc2c(c(=O)n(C)c(=O)n2C)n1Cc1c(F)cccc1Cl (stereo not drawn),x,x,-5%,x,4%,x
Cc1ccc(NS(=O)(=O)c2ccc(Cl)c(NC(=S)NC(=O)C3CCCCC3)c2)cc1Cl,u,u,11µM*,u,u,u
CCn1c(SCC(=O)NCc2ccco2)nnc1-c1cccc(N(C)C)c1,x,x,11%,x,3%,x
O=C1NN=C(c2ccc(Cl)cc2)CC1c1cccc(Br)c1 (stereo not drawn),-30%,i,-14%,u,10µM*,u
CC1(C)CC(=O)C2=C(C1)NC(SCC(=O)Nc1ccccc1)=C(C#N)C21CCCCC1,-1%,i,-36%,u,u,-16%
Cc1cc(C(=O)Nc2cccc(-c3nc(CNC(=O)c4cc5ccccc5[nH]4)c(C)o3)c2)c(C)o1,x,i,x,x,x,x
Cc1cnc(C(=O)NNC(=O)c2ccc(Br)cc2)cn1,u,i,-6%,u,-2%,21µM*
COc1ccc(N=Nc2ccc(N)nc2N)cc1,49%,i,-11%,u,-3%,18%
O=C(COc1ccccc1Cl)NC(=S)N1CCc2ccccc21,u,u,-13%,11µM*,-21%,u
N#Cc1nc(-c2ccc(OCc3ccc(Cl)cc3)cc2)oc1N1CCCC1,x,x,11%,x,-3%,x
CCCCc1ccc(NC(=O)CSc2nc(=O)n(CCN(CC)CC)c3c2CCCC3)cc1,u,x,-43%,u,-19%,u
